NCOA3 inh – SRC3 coactivator transcriptional activity inhibitors, primary screen, cell-based, luminescence. HEK293 GAL4-SRC3 luciferase reporter. hit rate 0.17% among 360,000. AID 588352, 2011. inhibition, % at 3.6 µM. Nuclear receptor coactivator 3 (Homo sapiens), Q9Y6Q9;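 active means inhibition above a per-campaign cutoff, the mean of all compounds plus 3 SD, cut at about 60% in these data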;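 further: higher means less SRC3-driven luciferase light from the GAL4 reporter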
Gli-Sufu block – Gli-Sufu pathway antagonists, primary screen, luciferase luminescence, Sufu-KO-LIGHT cells, uHTS. inhibition, % at 5 µM. Sufu-KO-LIGHT fibroblasts, Gli luciferase reporter luminescence. hit rate 0.74% among 340,000;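 active means inhibition above about 55%, limit read from the data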
NCOA2 inhibitor – inhibition of GAL4-SRC2 driven luciferase reporter, primary screen, SRC2 inhibitor project, cell-based, luminescence. Nuclear receptor coactivator 2 (Homo sapiens), Q15596. inhibition, % at 9 µM. AID 651957, 2012. hit rate 0.17% among 370,000. HEK293 GAL4-SRC2 luciferase reporter;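 active means inhibition above the mean inhibition of all tested compounds plus 3 SD, set per campaign, cut at about 52% in these data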
COUP-TFII inh – NR2F2 transcriptional activity inhibitors, primary screen, cell-based, luciferase reporter, HEK293T, luminescence; COUP transcription factor 2 (Homo sapiens), P24468; HEK293T NGFI-A luciferase reporter; inhibition, % at 8.6 µM; hit rate 0.7% among 370,000; AID 686940, 2013;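 active means inhibition above a per-plate cutoff, mean inhibition of test wells between control levels plus 3 SD, cut at about 38% in these data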;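 further: cells cotransfected with COUP-TFII expression vector driving the NGFI-A reporter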
Target sequence (P24468 whole entry, looked up): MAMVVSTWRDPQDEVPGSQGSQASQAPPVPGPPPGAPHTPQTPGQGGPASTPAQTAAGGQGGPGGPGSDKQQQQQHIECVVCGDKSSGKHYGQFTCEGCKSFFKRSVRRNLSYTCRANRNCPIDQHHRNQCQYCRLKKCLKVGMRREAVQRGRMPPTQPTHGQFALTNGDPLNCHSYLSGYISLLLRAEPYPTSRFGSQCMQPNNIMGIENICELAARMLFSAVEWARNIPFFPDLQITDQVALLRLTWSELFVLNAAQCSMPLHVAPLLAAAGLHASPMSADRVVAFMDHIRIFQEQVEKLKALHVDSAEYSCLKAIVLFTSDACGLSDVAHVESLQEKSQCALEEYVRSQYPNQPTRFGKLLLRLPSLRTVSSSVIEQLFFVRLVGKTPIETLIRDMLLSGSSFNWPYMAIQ
NR5A2 inv ag – LRH-1 (NR5A2) inverse agonists, primary screen, cell-based, luminescence, HEK293T, StAR-luciferase reporter; inhibition, % at 3.6 µM; LRH-1 transfected, 24 h; Nuclear receptor subfamily 5 group A member 2 (Homo sapiens), O00482; hit rate 0.13% among 360,000;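 active means inhibition above the mean inhibition of all tested compounds plus 3 SD, cut at about 73% in these data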
NCOA1 inh – SRC1 coactivator transcriptional activity inhibitors, primary screen, cell-based, luminescence; Nuclear receptor coactivator 1 (Homo sapiens), Q15788; hit rate 0.12% among 360,000; HEK293 GAL4-SRC1 luciferase reporter; inhibition, % at 3.6 µM;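 active means inhibition above the campaign mean plus 3 SD, with each screening campaign given its own cutoff, cut at about 60% in these data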
Gli antag conf – Gli-SUFU pathway antagonists, confirmation, single concentration, luciferase luminescence, Sufu-KO-LIGHT cells; shares compounds with Gli-Sufu block; hit rate 40% among 2,500; AID 602428, 2012; inhibition, % at 5 µM; Gli luciferase reporter;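 active means mean inhibition at 5 µM reaching about 45%, limit read from the data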
SufuKO cytotox – cytotoxicity in Sufu-KO-LIGHT cells, confirmation, cytotoxicity control for Gli-SUFU antagonist project, cell-based, ATP luminescence, single concentration; hit rate 32% among 2,500; cytotoxicity, % at 5 µM; shares compounds with Gli-Sufu block;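 active means mean cytotoxicity at 5 µM above about 25%, limit read from the data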;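 further: cells exposed to compound overnight for roughly 16 to 18 hours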
Wnt3a cs – Wnt3a reporter signal inhibition, confirmation, counter-screen for Gli-SUFU antagonist project, Wnt-LIGHT cells, luminescence, single concentration | shares compounds with Gli-Sufu block | inhibition, % at 6.25 µM | Wnt3a-driven luciferase reporter | hit rate 20% among 2,500;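 active means mean inhibition above about 25%, limit read from the data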
Each line names hits and unclear results; the compound was inactive in the other large screens (follow-up assays come after a bar, where shown). Hits are enriched below; roughly 1.3% of the tested compounds scored in any of these assays.

O=C(Nc1nc2c(s1)C(=O)CCC2)c1ccccc1	Gli-Sufu block 70 | Gli antag conf inactive | SufuKO cytotox 29 | Wnt3a cs inactive
CN[C@H]1CCc2cc(OC)c(OC)c(OC)c2-c2ccc(N(C)CC(OC)OC)c(=O)cc21	none
CCCC(C)C(=O)Nc1ccccc1C(=O)OCC (stereo not drawn)	Gli-Sufu block 99.8 | Gli antag conf inactive | SufuKO cytotox inactive | Wnt3a cs inactive
COC(=O)CCC(=O)NC(=S)Nc1sc(C)c(C)c1C(N)=O	none | Gli antag conf 50 | SufuKO cytotox 51 | Wnt3a cs inactive
C/C(=N\Nc1ccc2nncn2n1)c1ccc(Br)s1	Gli-Sufu block 62 | Gli antag conf inactive | SufuKO cytotox inactive | Wnt3a cs inactive
Cc1ccc[n+](Cc2ccc([N+](=O)[O-])cc2)c1	none
Cc1cc(Cl)ccc1NC(=S)NCc1ccc(F)cc1	none
NCCOc1ccccc1-c1ccccc1	none
O=C(NCCCN1CCOCC1)c1ccc2c(=O)n(Cc3ccc(Cl)cc3)c(=S)[nH]c2c1	none | Gli antag conf inactive | SufuKO cytotox 25 | Wnt3a cs inactive
Nc1ncc(-c2ccccc2)c(-c2ccc(O)cc2O)n1	none
COc1ccc(-c2c[n+](CC(=O)c3ccccc3)c3n2CCCCC3)cc1	none | Gli antag conf 55.3 | SufuKO cytotox inactive | Wnt3a cs inactive
Cc1nnsc1C(=O)NC1CCCc2c1cnn2-c1cc(F)cc(F)c1 (stereo not drawn)	none
Cc1cc(-c2ccccc2)cc(-c2ccccc2)[n+]1C	Gli-Sufu block 65 | Gli antag conf 70 | SufuKO cytotox 27 | Wnt3a cs inactive
C#CCNC(=O)C[C@H]1C[C@@]2(C(=O)OC)C(=C[C@H](C3CCCC3)O[C@@H]2C)N(Cc2cccc3ccccc23)C1=O	none (no result: NCOA3 inh, Gli-Sufu block, NR5A2 inv ag, NCOA1 inh)
Cc1cccc(-n2ncc3c(NCc4cccnc4)ncnc32)c1	none
CC(C)(C)c1ccc(OCCCN2CCCC2)cc1	Gli-Sufu block 57 | Gli antag conf inactive | SufuKO cytotox inactive | Wnt3a cs inactive
COc1ccc(S(=O)(=O)Nc2ccc(F)cc2F)cc1C(=O)N1CCOCC1	Gli-Sufu block 61 | Gli antag conf inactive | SufuKO cytotox inactive | Wnt3a cs inactive
COc1ccc(C)cc1-n1nnnc1SCn1nnc2ccccc2c1=O	Gli-Sufu block 58 | Gli antag conf 64 | SufuKO cytotox 31 | Wnt3a cs 32
Cc1csc(N2CCCC2c2nc3cc(Cl)c(N4CCCCC4)cc3n2CCOCCO)n1 (stereo not drawn)	none
COc1ccccc1N1CCN(C(=O)CCC(=O)N2CCN(c3ccccc3OC)CC2)CC1	none
Cc1cc(N/N=C/c2ccc(O)cc2O)nc(-n2nc(C)cc2C)n1	Gli-Sufu block 88 | Gli antag conf 60 | SufuKO cytotox 27 | Wnt3a cs inactive
Cc1noc(/C=C/c2ccccn2)c1[N+](=O)[O-]	Gli-Sufu block 99 | Gli antag conf inactive | SufuKO cytotox 29 | Wnt3a cs inactive
CCOC(=O)Nc1ccc2c(c1)N(C(=O)CN1CCN(CCO)CC1)c1ccccc1CC2	none
CCN(CC)c1ccc(C(=O)NNC(=O)CCNC(=O)c2ccccc2)cc1	none (no result: Gli-Sufu block)
COc1ccc2c(c1)C(C)=CC(C)(C)N2S(=O)(=O)c1ccc(C)cc1	Gli-Sufu block 67.3 | Gli antag conf 55.6 | SufuKO cytotox 58.0 | Wnt3a cs 30.1
O=C(Cc1ccccc1)Nc1ccccc1N1CCOCC1	none
COc1ccc(CNC(=O)c2c(N)[nH]c(C(=O)c3ccccc3)c2-c2ccc3ccccc3c2)cc1OC	none (no result: NCOA3 inh, Gli-Sufu block, NR5A2 inv ag, NCOA1 inh)
CC(C)NC(=S)NC(c1ccccc1)(c1ccccc1)c1ccccc1	none
O=C(CCNC(=O)N1CC(=O)Nc2ccccc21)NCCc1cccc(F)c1	none | Gli antag conf inactive | SufuKO cytotox inactive | Wnt3a cs inactive
COC(=O)[C@]12C[C@H](CC(=O)NCc3cccc(C(F)(F)F)c3)C(=O)N(Cc3ccco3)C1=C[C@H](C(C)(C)C)O[C@@H]2C	none (no result: NCOA3 inh, Gli-Sufu block, NR5A2 inv ag, NCOA1 inh)
CC(C)=CCSc1nnc([C@@H](NC(=O)OC(C)(C)C)C(C)C)o1	Gli-Sufu block 60 | Gli antag conf inactive | SufuKO cytotox 25 | Wnt3a cs inactive
Cn1c(N)c(C(=O)CN2CCN(S(=O)(=O)c3ccccc3C#N)CC2)c(=O)n(C)c1=O	none (no result: Gli-Sufu block)
COC(=O)[C@]12C[C@H](CC(=O)N3CCOCC3)C(=O)N(Cc3ccc4c(c3)OCO4)C1=C[C@H](C(C)(C)C)O[C@@H]2C	none (no result: NCOA3 inh, Gli-Sufu block, NR5A2 inv ag, NCOA1 inh)
CCCCSc1nc2sc3c(c2c(=O)n1-c1ccc(C)cc1)CCN(C)C3	none | Gli antag conf 49.4 | SufuKO cytotox inactive | Wnt3a cs inactive
BrC(=C\c1ccccc1)/C=N/Nc1nc2ccccc2[nH]1	none | Gli antag conf inactive | SufuKO cytotox inactive | Wnt3a cs inactive
CC1=CC(C)(C)N(S(=O)(=O)c2ccc(C)cc2)c2cc(C)ccc21	Gli-Sufu block 58.5 | Gli antag conf 58.2 | SufuKO cytotox 61.9 | Wnt3a cs inactive
O=C(Nc1ccc(Cl)c(S(=O)(=O)N2CCCCC2)c1)c1cccnc1	none
COc1ccc(-c2c[n+]3c(n2-c2c(C)n(C)n(-c4ccccc4)c2=O)CCCCC3)cc1	none
Cc1ccc2c(c1)N(C)/C(=C/c1cccc[n+]1CCO)S2	none
O=C(/C=C/NNC(=O)c1ccccc1)c1ccc([N+](=O)[O-])cc1	Gli-Sufu block 73 | Gli antag conf inactive | SufuKO cytotox 28 | Wnt3a cs inactive
COc1cc2c(c(OC)c1OC)-c1ccc(SC)c(=O)cc1C(NC(=O)C(F)(F)F)CC2 (stereo not drawn)	none | Gli antag conf 60 | SufuKO cytotox 61 | Wnt3a cs 41
CC(=O)Nc1cccc(NC(=O)/C=C/c2ccc(S(=O)(=O)N3CCOCC3)cc2)c1	none
COc1ccc(N2CCN(C(=O)NCc3ccc(OC)c(Cl)c3)CC2)cc1	Gli-Sufu block 56.4 | Gli antag conf inactive | SufuKO cytotox inactive | Wnt3a cs inactive
